Hit rate of the full screen: of about 63,000 compounds, about 1,100 (1.7%) were called active.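 The calls were made as follows: active = compounds whose percent cytotoxicity in the single-dose primary screen, scaled between solvent and toxic-drug controls, exceeds 50; inactive = the rest.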 Only a selection was taken, and actives are over-represented in it overall. Measured potencies and affinities stand elsewhere.

Experimental findings from PubChem BioAssay AID431 (Sanford-Burnham Center for Chemical Genomics, 2006) are described below.

This assay is described as follows: cytotoxicity in KRAS-transformed pancreatic duct cells, primary screen, cell-based, fluorescence, HTS (AID 431).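 Also: 0% = DMSO solvent wells and 100% = doxorubicin-treated wells.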 Particulars: HPDE-C7K KRASV12 cells, Alamar Blue viability, 48 h; at 10 µM; active compounds read high. Background: Alamar Blue is a resazurin reagent that responds to reducing activity.
In the case of `Cc1ccc(C(=O)N(CC(=O)NC2CCCC2)Cc2cccs2)s1`, the cytotoxicity was 5.4% (inactive).
The value for `N#Cc1nc(-c2ccc(F)cc2)oc1N1CCCC1` was 3.4% (inactive); that for `Cc1cc2c(c(=O)n1CCN(C)C)C(c1ccc(Cl)cc1)C(C#N)=C(N)O2` (stereo not given) was -10.1% (inactive); that for `COc1ccc(-c2cnc(SCC(=O)Nc3cc(C)on3)n2Cc2ccco2)cc1` was 0.3% (inactive).
Regarding `CC(=O)c1c(C)nc(-c2ccc3c(c2)OCO3)n1O`, the cytotoxicity is -5.4% (inactive).
Regarding `CCOc1ccc(-c2[nH]ncc2Oc2cccc(OC)c2)c(O)c1`, the cytotoxicity is 58.3% (active).
`CCOC(=O)CNC(=O)Nc1cc(C(C)(C)C)nn1-c1ccccc1`: the cytotoxicity was -5.3% (inactive).
With `CCOC(=O)c1ccc(NC(=O)N2CCc3ccccc32)cc1`, the cytotoxicity is 16.1% (inactive).
With `Brc1ccc(-c2nnc(-c3ccccc3Br)o2)cc1`, the cytotoxicity is -2.3% (inactive).
For the molecule `O=C(C1CCN(S(=O)(=O)c2cccc3cccnc23)CC1)N1CCN(C2CCCCC2)CC1`, the cytotoxicity was 8.4% (inactive).
For the molecule `Cn1c(=O)c2ccccc2n(Cc2ccccc2F)c1=O`, the cytotoxicity was 2.5% (inactive).
`O=C(CCC(=O)N(CC(=O)NC1CCCCC1)c1ccc2c(c1)OCO2)Nc1ccccn1`: the cytotoxicity was -8.1% (inactive).
The value for `CCOC(=O)c1ccccc1NC(=O)c1cccs1` was -12.9% (inactive); that for `CC(=O)Nc1nc(C)c(-c2csc(Nc3ccc(O)cc3)n2)s1` was 63.2% (active); that for `CN(C)c1nc(N)nc(CSc2nnnn2C)n1` was 8.9% (inactive).
For the molecule `COc1cccc(-c2cc(C(=O)N3CCN(c4ncccn4)CC3)c3ccccc3n2)c1`, the cytotoxicity is 15.2% (inactive).
The same measure for `Cc1nc2cc(CO)ccc2s1`: 1.8% (inactive); for `O=C(Nc1nc(-c2ccc3c(c2)OCO3)cs1)C1CC1`: -0.9% (inactive); for `CC1CCN(C(=O)c2ccc(COc3ccccc3Cl)o2)CC1`: -8.5% (inactive).
Take `c1ccc(-c2nnc(-c3ccccn3)nn2)nc1`: the cytotoxicity was 8.9% (inactive).
For `O=C(Nc1ccccc1Cl)N1CCN(c2ccc3nnc(-c4ccc(F)cc4)n3n2)CC1`, the cytotoxicity was 19.5% (inactive).
`Cc1noc(C)c1COC(=O)CCCOc1ccc(Cl)cc1Cl`: the cytotoxicity is 5.6% (inactive).
The same measure for `COc1ccc(C(=O)N2CCCC(c3nc(-c4cccs4)no3)C2)cc1` (stereo not given): 3% (inactive).
For `Cc1ccc(S(=O)(=O)N2CCCCC2)cc1C(=O)c1nccn1C`, the cytotoxicity is -13.8% (inactive).
`O=C(Cn1c(CO)nc2ccccc21)Nc1cc(C(F)(F)F)ccc1N1CCOCC1`: the cytotoxicity was -13.4% (inactive).
`COc1ccc2c(c1)OC(O)(C(F)(F)F)CC2=O` (stereo not given): the cytotoxicity is -1.5% (inactive).
The same measure for `Cc1ccc2nc(NC3=NCN(Cc4ccco4)CN3)nc(C)c2c1`: 8.2% (inactive).
Take `O=C(NC1CCCCC1)c1sc(=S)n2c1[nH]c(=O)c1ccccc12`: the cytotoxicity was 77.2% (active).
`COc1ccccc1N1CCN(CC(=O)Nc2c(C)n[nH]c2C)CC1`: the cytotoxicity was 0.8% (inactive).
For the molecule `Cc1ccc(OCC(=O)NCCO)cc1C`, the cytotoxicity was 9.8% (inactive).
The value for `CCSc1nc2sc3c(c2c2nnc(SCC(=O)NCc4ccco4)n12)CCCC3` was 8.1% (inactive).
The same measure for `Cc1ccc(S(=O)(=O)CC(c2ccccc2)N2CCOCC2)cc1` (stereo not given): -3.6% (inactive); for `CSCCC(NC(=O)c1ccco1)C(=O)OC(C)C(=O)NC(=O)NC1CCCCC1` (stereo not given): -4.2% (inactive).
With `COc1ccc(-c2cc(C(=O)NCC(C)C)no2)cc1`, the cytotoxicity is -0.6% (inactive).
The same measure for `c1ccc(-c2ccc(-c3ccccn3)nn2)nc1`: 7.3% (inactive); for `Cn1c(=O)c2cc(S(=O)(=O)N3CCN(c4cccc(C(F)(F)F)c4)CC3)ccc2n(C)c1=O`: -3.4% (inactive); for `O=C(NC1CCCCCCC1)c1c(O)c2ccccc2[nH]c1=O`: -19.1% (inactive).
For the molecule `O=C(CCC1CCCC1)c1c(O)c2ccccc2oc1=O`, the cytotoxicity was 18% (inactive).
With `CCCCN(CCCC)S(=O)(=O)c1ccc(C(=O)Nc2nnc(CSC)o2)cc1`, the cytotoxicity was 70.1% (active).
With `COC(=O)C(C(=O)OC)=C(/C=C/N(C)C)N(C)C`, the cytotoxicity was 0.2% (inactive).
The value for `CC1(C)CC(=O)c2cnc(NC(=O)CCc3ccccc3)nc2C1` was -12.6% (inactive).
The same measure for `O=C(CNS(=O)(=O)c1cccs1)N1CCCC1`: -3.8% (inactive); for `COc1ccc(-n2c(N)c(C(=O)NCc3ccco3)c3nc4ccccc4nc32)c(OC)c1`: 5.2% (inactive); for `CC(C)n1c(C(=O)OCC(=O)NCc2ccc3c(c2)OCO3)cc2sccc21`: 22.7% (inactive).
The value for `CCOC(=O)c1c(C)oc2c1c(C=NCc1ccccn1)c(O)c1ccccc12` was 99.2% (active); that for `COc1ccccc1C(=O)Nc1nc2ccc(S(C)(=O)=O)cc2s1` was -0.1% (inactive).
For the molecule `CCCCOc1ccc(C(=O)OC2CC(C)N(C)CC2C)cc1` (stereo not given), the cytotoxicity is 81.6% (active).
Turning to `C=CCn1cnc2c(c1=O)c1nc3ccccc3nc1n2/N=C/c1cccc(OC)c1`, the cytotoxicity was 55.1% (active).
As for `CCc1cc(C(=O)Cc2nc3ccccc3[nH]2)c(O)cc1O`, the cytotoxicity was 20% (inactive).
The same measure for `CCOc1ccccc1CN1CCN(S(C)(=O)=O)CC1`: -4.6% (inactive); for `CCOc1cccc2cc(-c3nnc(-c4ccccc4)o3)c(=O)oc12`: -3.1% (inactive).
Consider `O=C(c1ccc(F)cc1)C1CCN(CCn2c(=O)[nH]c3ccccc3c2=O)CC1`, for which the cytotoxicity is 5.6% (inactive).
The same measure for `CCCc1cc(C(=O)Cc2ccc(F)cc2)c(O)cc1O`: 80.9% (active); for `Cc1ccc(C(=O)Nc2ncc(Cc3ccc(F)cc3)s2)o1`: 61.5% (active).
The value for `C=CCNC(=O)c1c(N)n(-c2cccc(S(N)(=O)=O)c2)c2nc3ccccc3nc12` was 8.3% (inactive).
With `C(=C\CSc1nnnn1-c1ccccc1)/CSc1nnnn1-c1ccccc1`, the cytotoxicity was -12.8% (inactive).
As for `O=C(NC1CCCCC1)C1CCCN1C(=O)NCc1ccccc1` (stereo not given), the cytotoxicity is 11.8% (inactive).
In the case of `Cc1nc(SCC(=O)Nc2ccc(C)c(F)c2)c2oc3ccccc3c2n1`, the cytotoxicity is 24.5% (inactive).
As to `CCC1CCCCN1S(=O)(=O)c1ccc(C(=O)Nc2nnc(-c3ccccc3Cl)o2)cc1` (stereo not given), the cytotoxicity was 76.1% (active).
For the molecule `COC(=O)c1cccc(NC(=O)CSc2nnc(COc3ccccc3)n2C)c1`, the cytotoxicity is 8.3% (inactive).
Regarding `CC(C)Cn1c(N)c(C(=O)NCCN2CCOCC2)c2nc3ccccc3nc21`, the cytotoxicity is -5.3% (inactive).
The value for `COc1cc(-c2nnc(COc3ccc4cc(Br)ccc4c3)o2)cc(OC)c1OC` was 75.7% (active); that for `Cc1cc(C(=O)OCC(=O)c2c(N)n(C)c(=O)n(C)c2=O)c(C)n1-c1ccccc1` was 1.3% (inactive); that for `Cc1nc(SCC(=O)NCc2ccco2)c2c3c(sc2n1)CCCC3` was 2.5% (inactive).
The same measure for `Cc1cccc(C)c1N(CC(=O)Nc1cccc(N(C)S(C)(=O)=O)c1)S(C)(=O)=O`: -7.3% (inactive).
For `CCN(CC)c1ccc(NC(=O)c2ccco2)c(C)c1`, the cytotoxicity was 10.7% (inactive).
Turning to `O=S(=O)(NCc1ccccc1)c1cccc2nonc12`, the cytotoxicity was 4.4% (inactive).
Consider `CCOc1cc(-c2nc(-c3ccc(C)nc3OC)no2)cc(OCC)c1OCC`, for which the cytotoxicity is -15% (inactive).
For the molecule `NC(=O)c1cc2ccc(O)cc2oc1=NCc1ccccc1`, the cytotoxicity was 4.1% (inactive).
`O=C(NC1CCCC1)C1C2C=CC3(CN(Cc4cccs4)C(=O)C13)O2` (stereo not given): the cytotoxicity was 3.8% (inactive).
As for `Cc1ccc(-n2ncc3c(NCc4ccco4)ncnc32)c(C)c1`, the cytotoxicity was 5.4% (inactive).
In the case of `Cc1ccccc1-n1c(C)nnc1SCC(=O)N1CC(=O)Nc2ccccc21`, the cytotoxicity was -8.9% (inactive).
The value for `CCCn1c(SCC(=O)Nc2sc(C)c(C)c2C(=O)OCC)nc2c1c(=O)n(C)c(=O)n2C` was 0.3% (inactive); that for `Cc1nn(C)cc1/C=N/O` was -2% (inactive).
The value for `COc1ccc(/C(O)=C2/C(=O)C(=O)N(CCN(C)C)C2c2ccccn2)cc1OC` (stereo not given) was -9.5% (inactive).
On to `c1ccc(-c2ccc(-c3nc(-c4ccccn4)no3)cc2)cc1`, for which the cytotoxicity was -2.8% (inactive).
In the case of `CCOC(=O)C1=C(CSc2nc3c(cc2C#N)CCC3)OC(N)=C(C#N)C1c1ccccc1` (stereo not given), the cytotoxicity was 108% (active).
`CC(=O)c1c(C)[nH]c(C(=O)OCC(=O)Nc2cc(C(F)(F)F)ccc2N2CCOCC2)c1C`: the cytotoxicity is 14.5% (inactive).
`O=C(CC1Sc2ccccc2NC1=O)Nc1cccc(C(=O)O)c1` (stereo not given): the cytotoxicity is 2.1% (inactive).
As to `CCOc1cc(C2C(C#N)=C(N)OC3CCCC(=O)C32)ccc1OCCN1CCOCC1` (stereo not given), the cytotoxicity was -27% (inactive).
Regarding `[O-][n+]1onc2c1CCc1nnc(-c3ccccc3)cc1-2`, the cytotoxicity was 8.2% (inactive).
Turning to `N#CC1=C2SCN(Cc3ccccc3)CN2C(=O)CC1c1cccs1` (stereo not given), the cytotoxicity is -0.4% (inactive).
Consider `Cc1ccc2[nH]c(=O)c(CN(CCc3ccccc3)C(c3nnnn3Cc3ccco3)C(C)C)cc2c1` (stereo not given), for which the cytotoxicity is 60.2% (active).
Regarding `COC(=O)COc1ccc(S(=O)(=O)NCCC2=CCCCC2)cc1`, the cytotoxicity is -11.9% (inactive).
Take `Cc1ccc(C(CC(=O)N2CCCC2)c2ccccc2)c(O)c1C` (stereo not given): the cytotoxicity was -9.2% (inactive).
`CN(C)c1nc(SCCOC(=O)Nc2ccccc2)nc(N(C)C)n1`: the cytotoxicity was 16.1% (inactive).
As for `N#CC1=C(N)C(C#N)(C#N)C2(C(=O)Nc3ccccc32)C2CCCC=C12` (stereo not given), the cytotoxicity is -18.9% (inactive).
The value for `CC1CCCN(S(=O)(=O)c2cccc(-c3cn4cccnc4n3)c2)C1` (stereo not given) was -3% (inactive); that for `COc1ccc(NS(=O)(=O)c2cc(C)ccc2C)cc1` was 35.3% (inactive); that for `O=C(Oc1ccc2ccccc2c1)c1ccco1` was 2.3% (inactive).
In the case of `COc1ccc2[nH]c(=O)c(C(c3nnnn3C(C)(C)C)N(Cc3ccco3)CC3CCCO3)cc2c1` (stereo not given), the cytotoxicity is -29.6% (inactive).
`COc1ccc(-n2c(NC(=O)c3ccco3)c(C#N)c3nc4ccccc4nc32)cc1`: the cytotoxicity is 9.7% (inactive).
The value for `Clc1ccc2nc(NC3=NCN(CCN4CCOCC4)CN3)nc(-c3ccccc3)c2c1` was 8.5% (inactive).
As for `CC1CCc2nc(NC(=O)CN3CCOCC3)sc2C1` (stereo not given), the cytotoxicity is -3.7% (inactive).
For the molecule `CCC(=O)Nc1ccc(NC(=O)c2cc3ccccc3o2)cc1`, the cytotoxicity was -17.1% (inactive).
As for `O=C(c1ccc2ccccc2c1)N1CCN(c2ccccc2)CC1`, the cytotoxicity is -11.6% (inactive).
The same measure for `CCOC(=O)c1ccc(-n2c(=O)[nH]c3ccccc3c2=O)cc1`: 3% (inactive).
The value for `O=C(CC1Nc2ccccc2NC1=O)Nc1ccccc1` (stereo not given) was -3.2% (inactive).
The value for `COc1ccc(C(=O)c2ccc(OC)c(N)c2)cc1N` was 66.7% (active); that for `COc1ccc(Cl)c(Cn2c(NCCCN(C)C)nc3c2c(=O)n(C)c(=O)n3C)c1` was -1.8% (inactive); that for `CCOC(=O)CSc1nc2cc(C)ccc2cc1C#N` was -2.4% (inactive).
Take `COc1cc2c(cc1OC)C(c1cc(OC)c(OC)c(OC)c1)NCC2` (stereo not given): the cytotoxicity is 7.4% (inactive).
The same measure for `CCCOc1cccc(C(=O)Nc2cccc(NC(=O)c3ccco3)c2)c1`: 7.4% (inactive).
Regarding `Nc1nonc1C(=O)NCCN=Cc1cc(Cc2ccccc2)cc(Br)c1O`, the cytotoxicity is 82.8% (active).
Consider `COC(=O)c1ccc(CSc2nnc(NCc3ccccc3)s2)o1`, for which the cytotoxicity was -2.2% (inactive).
As to `CC(=O)C1=C(C)NC(SCC(=O)c2ccccc2)=C(C#N)C1CC(C)C` (stereo not given), the cytotoxicity is 3.7% (inactive).
For `O=C(CN1C(=O)COc2ccccc21)c1ccc(Cl)cc1`, the cytotoxicity was -0.2% (inactive).
Regarding `COc1ccc(C2C(C(=O)NCC3CCCO3)CCC(=O)N2c2ccc3c(c2)OCO3)cc1` (stereo not given), the cytotoxicity was -18.6% (inactive).
As to `CSc1nnc(Cn2c(=O)sc3ccccc32)n1-c1ccccc1`, the cytotoxicity was 13% (inactive).
Regarding `c1ccc(CNc2nc3ccccc3[nH]2)cc1`, the cytotoxicity is -13.8% (inactive).
